The nature of experiment [1]: qHTS assay to identify aromatase inhibitors - cell viability counter screen (AID 743084).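 Further: cells stimulated with testosterone during compound exposure; nearly all actives have a fitted effect of over 55% in size.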
Experiment [2] concerns the target Aryl hydrocarbon receptor (Homo sapiens) (UniProt P35869). Kind of experiment: qHTS assay to identify small molecule that activate the aryl hydrocarbon receptor (AhR) signaling pathway (AID 743085). Further: nearly all actives have a fitted effect of over 15% in size. Further: potency means the concentration at half of the fitted maximal effect.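 On activation: HG2L7.5c1 human HepG2 liver cells with stably integrated DRE-driven firefly reporter; series mostly up to about 70 µM.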 An outline of the steps:
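AhR agonist activity is inferred from enhanced light output of a DRE-controlled firefly luciferase reporter in HepG2 cells, measured with ONE-Glo following 24 h treatment at 37C.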

Experiment [3] can be described thus: qHTS assay to identify small molecule that activate the aryl hydrocarbon receptor (AhR) signaling pathway - cell viability counter screen (AID 743086).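 Further: HepG2 liver cells carrying the AhR DRE luciferase reporter; series mostly up to about 70 µM; nearly all actives have a fitted effect of over 45% in size.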 An outline of the steps:
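Cytotoxicity counter screen: CellTiter-Fluor signal (30 min, 37 C) in 4000 HepG2 cells/well carrying the DRE-luciferase reporter, following 24 h compound exposure at 37 C.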
A general note: In qHTS, concentration-response curves come from the screen itself.

The target in experiment [4] is Peroxisome proliferator-activated receptor gamma (Homo sapiens) (UniProt P37231). Kind of experiment: qHTS assay to identify small molecule agonists of the peroxisome proliferator-activated receptor gamma (PPARg) signaling pathway (AID 743094; active means well fitted activation curve with a large enough effect in the signal ratio in the repeat runs, not every such curve was filed as active; the % refers to the signal ratio). In short, it runs like this:
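Cell-based bla reporter, HEK293H background, PPARg-driven UAS. Pre-incubation 5 h, 37C, 5% CO2. Compound 17 h, 37C. Substrate 1 h RT; fluorescence.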

Experiment [5] is described as follows: qHTS assay to identify small molecule antagonists of the peroxisome proliferator-activated receptor gamma (PPARg) signaling pathway - cell viability counter screen (AID 743194). Further: nearly all actives have a fitted effect of over 55% in size. An outline of the steps:
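Viability was measured as CellTiter-Glo luminescence in GeneBLAzer PPARg UAS-bla HEK293H cells. These cells had been exposed 17 h at 37 C to compounds together with rosiglitazone at 50 nM final, with the beta-lactamase readout taken in the same wells.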

Experiment [6] in a line: qHTS assay for small molecule agonists of the antioxidant response element (ARE) signaling pathway (AID 743202; active means well fitted activation curve with a large enough effect in the signal ratio in the repeat runs, not every such curve was filed as active; the % refers to the signal ratio; further: potency means the concentration at half of the fitted maximal effect). In short, it runs like this:
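Beta-lactamase reporter activity, read as fluorescence intensity, reflects ARE/Nrf2 pathway induction in HepG2 cells after 16 h compound exposure at 37 C; substrate loading was 2 h at room temperature.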

The nature of experiment [7]: qHTS assay for small molecule activators of the heat shock response signaling pathway - cell viability counter screen (AID 743209). Further: nearly all actives have a fitted effect of over 50% in size. In short, it runs like this: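 Same-well multiplex: after 2.5 h room-temperature incubation with LiveBLAzer B/G substrate and fluorescence reading, CellTiter-Glo reagent was added to HSE-bla HeLa cells that had received compound for 5 h at 37 C; luminescence read after 30 min.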

A short description of experiment [8]: qHTS assay for small molecule activators of the heat shock response signaling pathway (AID 743210; active means well fitted activation curve with a large enough effect in the signal ratio in the repeat runs, with a control signal flat, not every such curve was filed as active; the % refers to the signal ratio;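 further: HeLa cells with beta-lactamase reporter driven by heat shock elements; series mostly up to about 63 µM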). An outline of the steps:
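Fluorescence from a cleaved B/G FRET substrate (2.5 h, room temp) reports HSE-driven beta-lactamase in HeLa cells treated 5 h at 37 C with DMSO-dissolved compounds.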

A short description of experiment [9]: qHTS assay for small molecule agonists of the antioxidant response element (ARE) signaling pathway - cell viability counter screen (AID 743203; calls by dose curve; further: nearly all actives have a fitted effect of over 55% in size). An outline of the steps:
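Measured in the same wells as the beta-lactamase ARE reporter, this read-out is CellTiter-Glo luminescence from HepG2 ARE-bla cells given compounds for 16 hrs.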

Results filed as inconclusive are left out. Activity calls are given as the source filed them. Unless noted, the call rests on the fitted dose curve; in most records, active means well fitted curve in the direction sought with a large enough effect in the repeat runs; inconclusive means weak or mixed curves; inactive means no such curve, though single readings can be large; an effect the other way counts as inactive or inconclusive.

Sequence of Peroxisome proliferator-activated receptor gamma (Homo sapiens) (P37231 whole entry, looked up): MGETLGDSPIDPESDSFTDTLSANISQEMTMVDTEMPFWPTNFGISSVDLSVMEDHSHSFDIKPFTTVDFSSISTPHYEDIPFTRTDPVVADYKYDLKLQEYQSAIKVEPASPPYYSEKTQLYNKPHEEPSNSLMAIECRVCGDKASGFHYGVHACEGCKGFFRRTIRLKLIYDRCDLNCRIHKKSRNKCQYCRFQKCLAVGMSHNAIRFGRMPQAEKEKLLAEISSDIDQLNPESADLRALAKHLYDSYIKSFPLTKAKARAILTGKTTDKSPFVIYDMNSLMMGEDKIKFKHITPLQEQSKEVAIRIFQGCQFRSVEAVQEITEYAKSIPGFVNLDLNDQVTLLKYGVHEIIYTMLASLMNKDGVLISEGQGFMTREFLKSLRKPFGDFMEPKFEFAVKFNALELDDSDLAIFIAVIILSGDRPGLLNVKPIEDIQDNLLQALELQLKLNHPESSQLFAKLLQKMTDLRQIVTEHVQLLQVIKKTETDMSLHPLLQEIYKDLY
Sequence of Aryl hydrocarbon receptor (Homo sapiens) (P35869 whole entry, looked up): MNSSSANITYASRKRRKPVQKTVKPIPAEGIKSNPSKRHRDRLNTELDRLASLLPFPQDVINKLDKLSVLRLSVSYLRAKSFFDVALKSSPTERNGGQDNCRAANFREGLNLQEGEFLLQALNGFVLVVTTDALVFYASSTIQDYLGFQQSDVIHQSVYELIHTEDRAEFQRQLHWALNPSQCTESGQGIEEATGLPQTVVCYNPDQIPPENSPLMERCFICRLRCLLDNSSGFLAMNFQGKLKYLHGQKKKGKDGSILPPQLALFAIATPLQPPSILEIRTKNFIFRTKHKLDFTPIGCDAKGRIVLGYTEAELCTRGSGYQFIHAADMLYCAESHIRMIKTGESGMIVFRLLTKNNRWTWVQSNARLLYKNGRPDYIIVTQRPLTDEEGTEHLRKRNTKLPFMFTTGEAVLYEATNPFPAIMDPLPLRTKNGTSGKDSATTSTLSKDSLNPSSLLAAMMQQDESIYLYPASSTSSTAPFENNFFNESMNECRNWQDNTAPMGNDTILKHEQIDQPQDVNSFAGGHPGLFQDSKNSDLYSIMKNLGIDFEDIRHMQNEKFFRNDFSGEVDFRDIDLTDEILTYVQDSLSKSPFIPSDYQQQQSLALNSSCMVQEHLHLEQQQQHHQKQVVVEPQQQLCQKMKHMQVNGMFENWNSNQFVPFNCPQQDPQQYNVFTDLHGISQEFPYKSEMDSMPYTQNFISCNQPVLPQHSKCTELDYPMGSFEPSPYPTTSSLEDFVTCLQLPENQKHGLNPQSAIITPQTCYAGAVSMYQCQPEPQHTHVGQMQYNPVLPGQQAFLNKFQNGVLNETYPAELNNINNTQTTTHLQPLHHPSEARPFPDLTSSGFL

Turning to `O=C1CCCCC1C1CCCCC1` (stereo unspecified), the Potency entry in experiment [1], in experiment [2], in experiment [4], in experiment [5], in experiment [6] and in experiment [8] was “inactive” throughout. The compound was classed as inactive in experiment [3] and in [7].
Take `Cc1c(C(=O)NCCO)[n+](=O)c2ccccc2n1[O-]`: the Potency entry in [1], in experiment [2], in [4], in experiment [5], in [6] and in [9] was “inactive” each time. For the same compound, in experiment [8], the Potency entry is “inactive”. The outcome in [3] and in [7] was inactive.
Take `C=Cc1ccccc1`: the Potency result in experiment [1], in experiment [2], in experiment [4], in [5], in [6] and in [9] was “inactive” in each case. The Potency result in experiment [8] is “inactive”. Moreover, the result in experiment [3] and in [7] was inactive.
`CC1(C)S[C@@H]2[C@H](NC(=O)C(C(=O)O)c3ccccc3)C(=O)N2[C@H]1C(=O)O` (stereo partly specified): the Potency entry in [1], in [2], in experiment [4], in experiment [5], in experiment [9] and in experiment [8] was “inactive” each time. The outcome in [3] and in [7] was inactive.
With `O=C(O)c1cccc(Cl)c1Cl`, the Potency entry in experiment [1], in experiment [2], in [4], in [5], in [6] and in experiment [9] was “inactive” throughout. In experiment [8], the Potency result was “inactive”. The call in experiment [3] and in experiment [7] was inactive.
Take `CCCN(CCC)C(=O)C(CCC(=O)O)NC(=O)c1ccccc1` (stereo unspecified): the Potency result in experiment [1], in [2], in experiment [4], in experiment [5], in experiment [6] and in experiment [9] was “inactive” each time. Besides, the Potency entry in experiment [8] was “inactive”. Moreover, the outcome in [3] and in experiment [7] was inactive.
On to `COc1ccccc1N1CCN(CCCNc2cc(=O)n(C)c(=O)n2C)CC1`, for which the Potency result in experiment [1], in [2], in experiment [4], in [5], in [9] and in experiment [8] was “inactive” throughout. Also, the compound was classed as inactive in experiment [3] and in experiment [7].
For `Oc1ccccc1F`, the Potency entry in [1], in experiment [2], in [4], in [5], in experiment [6] and in [9] was “inactive” in each case. The Potency entry in experiment [8] was “inactive”. Moreover, the call in experiment [3] and in experiment [7] was inactive.
As for `CCOC(=O)CS`, the Potency entry in experiment [1], in experiment [2], in experiment [4], in [5], in experiment [6] and in [9] was “inactive” throughout. For the same compound, in [8], the Potency entry is “inactive”. Further, the compound was called inactive in experiment [3] and in experiment [7].
For the compound `CC(=O)Oc1cc(C(C)C)c(OCCN(C)C)cc1C`, the Potency result in [1], in experiment [2], in experiment [4], in experiment [5], in experiment [6] and in [9] was “inactive” throughout. Further, the Potency result in experiment [8] was “inactive”. In addition, the outcome in experiment [3] and in experiment [7] was inactive.
Consider `CC(CNC1CCCCC1)OC(=O)c1ccccc1` (stereo unspecified), for which the Potency entry in [1], in experiment [2], in experiment [4], in [5], in experiment [6] and in [9] was “inactive” each time. In [8], the Potency entry is “inactive”. For the same compound, the result in [3] was inactive.
For the compound `CC(C)CC(=O)OCc1ccccc1`, the Potency entry in [1], in [2], in experiment [4], in [5], in [6] and in experiment [9] was “inactive” in each case. Further, the Potency entry in experiment [8] was “inactive”. Moreover, the outcome in experiment [3] and in experiment [7] was inactive.
With `COc1nc(C)nc(NC(=O)NS(=O)(=O)c2ccccc2OCCCl)n1`, the Potency entry in [1], in experiment [2], in experiment [4], in experiment [5], in [6] and in experiment [8] was “inactive” in each case. Besides, the outcome in experiment [3] and in experiment [7] was inactive.
`CCOC(=O)NCCC[Si](OCC)(OCC)OCC`: the Potency entry in experiment [1], in experiment [2], in [4], in [5], in [6] and in experiment [8] was “inactive” each time. In [3], the result was inactive.
For the compound `C[C@@H]1CN(c2c(F)c(N)c3c(=O)c(C(=O)O)cn(C4CC4)c3c2F)C[C@H](C)N1`, the Potency entry in experiment [1], in experiment [2], in [4], in experiment [5], in experiment [6] and in [9] was “inactive” in each case. Further, in experiment [8], the Potency result was “inactive”. Besides, the outcome in [3] was inactive.
For `COc1ccc2nc(NC(=O)Nc3ccccc3)sc2c1`, the Potency result in [1], in experiment [4], in experiment [5] and in [9] was “inactive” each time. The Potency in experiment [2] is 10.6 µM (active). For the same compound, the compound was classed as inactive in experiment [3] and in [7].
With `CCCCc1ccc2nc(NC(=O)OC)[nH]c2c1`, the Potency entry in experiment [1], in experiment [4], in experiment [5] and in experiment [9] was “inactive” throughout. The Potency in [2] is 1.01 µM (active). Besides, the call in experiment [3] and in experiment [7] was inactive.
Turning to `CCNCCO`, the Potency entry in [1], in experiment [2], in experiment [4], in [5], in experiment [6] and in experiment [9] was “inactive” in each case. The Potency entry in experiment [8] is “inactive”. For the same compound, the compound was called inactive in experiment [3] and in experiment [7].
Regarding `CS(=O)(=O)c1ccc([C@@H](O)[C@@H](CF)NC(=O)C(Cl)Cl)cc1`, the Potency entry in [1], in experiment [2], in [4], in experiment [5], in [6] and in experiment [9] was “inactive” in each case. In experiment [8], the Potency result is “inactive”. Also, the outcome in experiment [3] was inactive.
`O=C(O)[C@@H](O)[C@H](O)[C@H](O)[C@@H](O)C(=O)O`: the Potency result in [1], in [2], in [4], in experiment [5], in experiment [6] and in [9] was “inactive” in each case. In addition, in experiment [8], the Potency entry was “inactive”. In experiment [3], the outcome was inactive.
Take `Cc1cccc(C)c1NC(=O)CN1CCCCCC1`: the Potency entry in [1], in experiment [2], in experiment [4], in experiment [5], in experiment [6] and in experiment [9] was “inactive” throughout. Besides, in experiment [8], the Potency result was “inactive”. Besides, the compound was classed as inactive in [3] and in experiment [7].
For the compound `CCOc1ccc2nc(N)sc2c1`, the Potency entry in [1], in [4], in experiment [5], in experiment [9] and in experiment [8] was “inactive” throughout. The Potency in experiment [2] is 2.15 µM (active); in experiment [6], 48.2 µM (active). Besides, the call in experiment [3] and in experiment [7] was inactive.
On to `C=CCCCCCCCCO`, for which the Potency result in experiment [1], in [2], in experiment [4], in experiment [5], in experiment [6] and in experiment [9] was “inactive” in each case. For the same compound, the Potency result in [8] was “inactive”. For the same compound, the result in experiment [3] and in experiment [7] was inactive.
Regarding `CC(C)C1=CC2=CC[C@@H]3[C@](C)(CCC[C@@]3(C)C(=O)O)[C@H]2CC1`, the Potency result in experiment [1], in [2], in experiment [4], in [5] and in [9] was “inactive” in each case. The outcome in [3] and in experiment [7] was inactive.
`CC(C)=CCC[C@](C)(O)[C@@H]1CC=C(C)CC1`: the Potency result in experiment [1], in experiment [2], in experiment [4], in experiment [5] and in experiment [9] was “inactive” each time. Besides, the compound was called inactive in [3].
With `CCc1cc(Cl)c(OC)c(C(=O)NC[C@@H]2CCCN2CC)c1O`, the Potency entry in experiment [1], in [2], in experiment [4], in experiment [5], in experiment [6] and in experiment [9] was “inactive” in each case. The Potency result in experiment [8] is “inactive”. Also, the result in [3] and in experiment [7] was inactive.
As for `CCCCCCCOC(=O)CCC`, the Potency result in experiment [1], in [2], in experiment [4], in [5], in [6] and in experiment [9] was “inactive” each time. In addition, the Potency entry in [8] was “inactive”. For the same compound, in experiment [3], the compound was called inactive.
With `FC(F)(F)C(F)(F)C(F)(F)C(F)(F)C(F)(F)C(F)(F)C(F)(F)C(F)(F)Br`, the Potency entry in experiment [1], in experiment [2], in experiment [4], in experiment [5], in [6] and in experiment [9] was “inactive” each time. Also, the Potency entry in experiment [8] was “inactive”. The call in [3] and in experiment [7] was inactive.
Take `O=C1CCCCCCCCCCC(=O)OCCO1`: the Potency result in experiment [1], in [2], in experiment [4], in experiment [5], in experiment [6] and in experiment [9] was “inactive” throughout. Moreover, in experiment [8], the Potency entry is “inactive”. Further, the call in experiment [3] and in experiment [7] was inactive.

Values taken from PubChem BioAssay (Tox21).
